Sampled rows, rich in hits. Any-hit rate of the full collection: about 3.4%.
GPR151 activ: activators of human GPR151; Q8TDV0; PathHunter beta-arrestin GPR151 cells, luminescence; activation, % at 11.2 µM; hit rate 1% among 650,000; in the data active = activation above about 4.9%;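 also: 0% = median of compound wells and 100% = cells with positive control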
MITF inh: human MITF inhibition, primary screen; AlphaScreen MITF homodimerization, bead proximity signal; hit rate 0.91% among 650,000; inhibition, % at 2.6 µM; O75030; AID 1259374; in the data active = inhibition above about 50%;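 also: 0% = vehicle wells with protein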
Target sequence (O75030 whole entry, looked up): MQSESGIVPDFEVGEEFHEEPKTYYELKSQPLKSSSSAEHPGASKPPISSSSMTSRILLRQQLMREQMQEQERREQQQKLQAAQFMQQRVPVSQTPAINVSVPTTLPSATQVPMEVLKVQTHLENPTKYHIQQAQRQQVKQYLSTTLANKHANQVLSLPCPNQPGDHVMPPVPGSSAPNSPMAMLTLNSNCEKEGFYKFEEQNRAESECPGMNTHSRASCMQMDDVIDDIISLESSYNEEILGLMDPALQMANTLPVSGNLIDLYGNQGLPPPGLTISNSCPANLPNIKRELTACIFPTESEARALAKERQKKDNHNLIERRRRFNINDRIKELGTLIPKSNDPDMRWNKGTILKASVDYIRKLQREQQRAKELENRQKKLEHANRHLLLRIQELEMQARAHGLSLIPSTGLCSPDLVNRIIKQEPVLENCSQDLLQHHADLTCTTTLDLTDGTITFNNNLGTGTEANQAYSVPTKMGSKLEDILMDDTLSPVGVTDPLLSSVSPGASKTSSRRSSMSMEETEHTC
FBW7 act: activators of human E3 ligase FBW7; hit rate 0.13% among 650,000; normalized activity (activation), % at 26.1 µM; AID 1259310; Q969H0; AlphaScreen FBW7–phospho-cyclin E peptide binding, activator screen; in the data active = normalized activity above about 1.9%;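 also: purified mutant Fbw7 with reduced substrate affinity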
TEAD-YAP block: TEAD-YAP interaction inhibition; hit rate 1.4% among 640,000; HEK-TIYL cells, TEAD-Gal4/YAP UAS-luciferase luminescence; inhibition, % at 9.12 µM; in the data active = inhibition above about 32%;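 also: 0% = median of test compound wells and 100% = reference inhibitor wells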
GPR151 conf act: confirmation of human GPR151 activators. AID 1508609. activation, % at 11.2 µM. shares compounds with GPR151 activ. 6,700 tested, under 10 active. GPR151 PathHunter beta-arrestin cells, luminescence, 90 min; % of EA-reagent control over plate median;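 active = mean percent activation across replicates above the confirmation screen cutoff of 4.91%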
GPR119 ag: counter-screen for GPR151 activators: effect on human GPR119 | shares compounds with GPR151 activ | GPR119 PathHunter beta-arrestin cells, luminescence, 90 min; 0 = compound-well median, 100 = enzyme-acceptor control | activation, % at 11.2 µM | hit rate 0.3% among 6,700;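 active = mean percent activation in the counterscreen above 29.09%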;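 also: counterscreen on off-target GPR119 to flag nonselective hits from the GPR151 activator screen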
Numbers without * were called inactive; . = not tested or not shown; ! = not active in a repeat.

SMILES	GPR151 activ	MITF inh	FBW7 act	TEAD-YAP block	GPR151 conf act	GPR119 ag
Cc1cc(C)c(NC(=O)/C(C#N)=C\c2ccco2)c(C)c1	6.3*	-16	0	5	-1	-1
O=C(COC(=O)c1ccc(OC(F)F)cc1)Nc1cccnc1Cl	12*	12	0	-3	-1	5
COc1cccc(NC(=O)C2CCCN2S(=O)(=O)c2cccc3cccnc23)c1 (centres undefined)	7.3*	5	0	-21	0	0
CCN1CCN(c2nc3c(c(=O)n(C)c(=O)n3C)n2CCSc2ncccn2)CC1	8.0*	-3	0	2	0	4
O=C(NCCc1ccc(F)cc1)c1ccc([N+](=O)[O-])cc1	0	14	0	-62	.	.
Cc1cncc2c(S(=O)(=O)N3CC[C@H](NC(=O)CN)C3)cccc12	6.1*	8	0	5	0	-11
O=C(COc1ncnc2ccc(Br)cc12)Nc1ccc(F)c([N+](=O)[O-])c1	5.2*	6	0	-2	-1	-10
O=C(Nn1c(-c2ccc(F)cc2)nc2ccccc2c1=O)c1cncc(Br)c1	5.5*	21	1	0	0	12
COc1ccc(-c2nc(CNS(=O)(=O)c3ccc(OC)c(OC)c3)cs2)cc1	0	-2	0	-3	.	.
NC(=O)c1ccc(-n2c(CCC(=O)O)ccc2-c2ccc(F)cc2)cc1	9.7*	10	0	-5	-1	-11
O=C(/C=C/c1ccc([N+](=O)[O-])cc1)Nc1ccccc1Cl	7.4*	-18	0	-10	-2	-12
CCOC(=O)N1CCN(c2ncnc3c2c(-c2ccccc2)cn3-c2ccc(Cl)cc2)CC1	0	-8	0	-6	.	.
CCOC(=O)C(C#N)C(=O)c1ccc(N2C(=O)CCC2=O)cc1 (centres undefined)	6.6*	9	1	14	-1	-10
CCOc1ccc(Cl)cc1S(=O)(=O)N1CCN(c2ccc(F)cc2)CC1	5.0*	2	0	12	0	-3
CCC1CCCCN1C(=O)c1sc2ncn(CC(=O)N3CCC(C)CC3)c(=O)c2c1C (centres undefined)	0	2	0	0	.	.
CCOc1cc(C(=O)N2CCN(C)CC2)cc(OCC)c1OCC	0	1	0	12	.	.
Cc1cc(C)cc(-n2nnc3c(=O)n(Cc4ccc(Cl)c(Cl)c4)cnc32)c1	-1	15	0	4	.	.
O=C1c2ccncc2C(=O)N1c1ccc(F)cc1	5.9*	-8	0	-9	0	-9
N#CC1=C(SCC(=O)Nc2ccccc2)NC(=O)CC1c1ccc(Cl)cc1 (centres undefined)	2	8	0	12	.	.
Fc1ccccc1Nc1nc(N2CCOCC2)c2ccccc2n1	0	-13	0	4	.	.
Cc1cccc(CN2CCC(N3CCC[C@H]3CO)CCC2=O)c1 (some centres undefined)	11*	-2	0	5	0	-7
CC(NS(=O)(=O)c1ccc(OCC(=O)Nc2ccccc2)c(Cl)c1)c1ccccc1 (centres undefined)	6.1*	-20	0	-3	1	4
O=C(CSc1nccc(=O)[nH]1)Nc1nccs1	6.5*	7	0	-1	0	11
Cc1cc(C)nc(SCC(=O)NNC(=O)c2ccccc2Br)n1	6.0*	20	0	11	0	0
CC1(C)NC(=O)N(c2ccc([N+](=O)[O-])c(C(F)(F)F)c2)C1=O	5.5*!	-14	0	1	1	-3
SMILES	GPR151 activ	MITF inh	FBW7 act	TEAD-YAP block	GPR151 conf act	GPR119 ag
COc1ccc(CCNc2nc(Nc3ccc(-n4ccnc4)cc3)nc3c2ncn3C2CCCCC2)cc1	6.1*	16	0	13	0	2
COc1cc(CN2CCN(C(=O)c3cccnc3)CC2)cc(OC)c1OC	0	47	0	1	.	.
O=C1N[C@@H](COCc2ccccc2)C(=O)N2CCN(C(=O)OCc3ccccc3)C[C@H]12	0	-8	0	3	.	.
CC(=O)NCc1nc2ccccc2n1C(C)c1ccccc1 (centres undefined)	1	-6	0	-7	.	.
CCNc1nc(NCCc2ccc(OC)cc2)nc(N(CC)CC)n1	1	20	0	-4	.	.
CCOc1ccc(NC(=O)c2sc3ncn(CC(=O)N4CC(C)CC(C)C4)c(=O)c3c2C)cc1 (centres undefined)	6.3*	2	0	20	-1	0
N#Cc1c(-c2ccco2)cc(C2CC2)nc1N	0	-8	0	-18	.	.
CC1=CC2=NC(=O)/C(=C\c3cc(C)n(-c4ccc(Cl)cc4)c3C)C(=N)N2O1	0	3	0	13	.	.
C=C1C(C(=O)N2CCOCC2)C1C(=O)N1CCOCC1 (centres undefined)	5.4*	13	0	-7	0	7
CCOC(=O)CCc1c(C)nc2nc(CNC(=O)c3ccccc3)nn2c1C	5.2*	-7	0	0	0	-2
Cc1ccc(CN2CCN(c3ccccn3)CC2)cc1	0	44	1	6	.	.
COc1cccc(NC(=O)NNC(=O)c2cc3occc3[nH]2)c1	5.0*	9	0	0	0	9
CCNc1ncc(C)c(NCCCN2CCCC2=O)n1	-2	3	0	4	.	.
CCOc1ccc(CCNS(=O)(=O)c2ccc3c(c2)OCCN3C(C)=O)cc1OCC	5.2*	10	1	4	0	-7
CCOc1ccc(C(=O)CCNC(C)C(=O)O)cc1 (centres undefined)	1	8	1	-8	.	.
O=C(O)CCCCCN1C(=O)C(O)=C(C(=O)/C=C/c2ccccc2)C1c1ccccc1Cl (centres undefined)	5.0*	-9	0	6	1	11
Cc1cc(=O)[nH]c(SCc2cn3ccccc3n2)n1	-1	-4	0	-8	.	.
Cc1ccc(CNC(=O)c2cnn3c(C(F)(F)F)cc(-c4ccccc4)nc23)cc1	-1	10	0	0	.	.
CSc1ccc(S(=O)(=O)N2CCCCCC2)cc1	5.0*	15	0	3	0	0
Cc1ccccc1CN1CCC(N2CCC(C(=O)NCC3CCCO3)CC2)CC1 (centres undefined)	8.4*	6	0	9	1	18
O=C(NCc1ccccc1)c1ccccc1NS(=O)(=O)c1cccc([N+](=O)[O-])c1	4.9*	2	0	-2	1	13
Cc1cccn2c(CN3CCCCC3CCn3cccn3)c(C(=O)N3CCOCC3)nc12 (centres undefined)	7.8*	-13	0	1	0	4
COC(=O)CCC(=O)Nc1ccccc1NC(=O)CCC(=O)OC	5.0*	5	0	0	0	10
COc1ccc(C(C)n2c(C)c3c(C)nnc(C)c3c2C)cc1 (centres undefined)	11*	-10	1	-13	0	-1
NC1=NN(c2ccccc2)C(=O)C1	0	0	0	6	.	.

Assay outcomes as filed in PubChem.
